Source: PubChem BioAssay (National Center for Advancing Translational Sciences (NCATS))
Cruzain inh Det: blocks cruzain activity in presence of Triton detergent | Potency, µM, for the others: max response, negative = inhibition, most hits filed as inhibitors | purified cruzain, Z-FR-AMC fluorescence, 0.01% Triton | P25779 | 0.43% of 200,000 active;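 also: plate controls were neutral wells for no effect and buffer without enzyme for full effect; nearly all actives have a fitted effect of over 40% in size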
Target sequence (P25779 123-467 limits assumed): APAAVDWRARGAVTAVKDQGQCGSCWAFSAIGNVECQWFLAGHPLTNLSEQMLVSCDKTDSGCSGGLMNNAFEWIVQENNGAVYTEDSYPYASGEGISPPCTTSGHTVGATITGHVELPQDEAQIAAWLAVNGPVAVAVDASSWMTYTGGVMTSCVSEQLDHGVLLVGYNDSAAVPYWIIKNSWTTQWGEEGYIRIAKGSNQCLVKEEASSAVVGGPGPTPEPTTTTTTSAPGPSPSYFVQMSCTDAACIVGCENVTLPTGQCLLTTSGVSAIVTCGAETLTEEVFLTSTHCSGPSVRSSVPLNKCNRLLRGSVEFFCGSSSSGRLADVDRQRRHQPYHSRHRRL
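Read-out: AMC fluorescence (360 nm excitation, 450 nm emission), four reads over 2 min, first-to-third difference used. Conditions: cruzain 1.5 nM, Z-FR-AMC 2 uM, pH 5.5 acetate, 5 mM DTT, 0.01% Triton X-100.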
Cruzain inh noDet: inhibitors of Trypanosoma cruzi cruzain without detergent; AID 1476; Potency, µM, for inactives: max response, negative = inhibition, hits mostly inhibitors; 2.3% of 200,000 active; purified cruzain, Z-FR-AMC fluorescence, no detergent;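 also: plate controls were enzyme without inhibitor for no effect and buffer without enzyme for full effect; nearly all actives have a fitted effect of over 40% in size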
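Detergent-free condition (0.00005% Triton X-100) in acetate buffer pH 5.5 with DTT. 1.5 nM enzyme and compound were pre-mixed 15 min, then 2 uM Z-FR-AMC substrate added; reaction progress from fluorescence change between first and third reads (60 s).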
Numbers without * were called inactive; ? = inconclusive. In the library only some 2.6% were active in any assay of this set; here they are far more common. Calls follow the shape of the dose curve; as a rule, active = well fitted curve in the direction sought with a large enough effect; inconclusive = small, poorly fitted or top-dose-only effect, or another doubt; inactive = no such curve, though single readings can be large; an effect the other way counts as inactive or inconclusive. Potency is read from the fitted curve at half-maximal effect.

SMILES | Cruzain inh Det | Cruzain inh noDet
CC(C)(N)C(=O)N[C@@H]1C(=O)N2[C@@H]1SC(C)(C)[C@H]2C(=O)O | 1.3% | 9.4%
COc1ccc(CNc2ncnc3ccc(-c4cccc(C#N)c4)cc23)c(OC)c1 | -5.8% | 4.4%
COc1ccccc1NC(=O)c1sc2ncn(Cc3cccc4ccccc34)c(=O)c2c1C | 12.8% | 7.94µM*
O=C1C2C=CC=CC2=NC(=S)N1CCN1CCC(=C(c2ccc(F)cc2)c2ccc(F)cc2)CC1 (stereo unspecified) | -10.4% | 12.6µM*
O=C(Nc1nc2c(s1)CCCC2)c1cc(-c2ccncc2)nc2ccccc12 | 2.0% | ?
COc1ccc(-c2nnc(SCCOc3ccccc3C)o2)cc1OC | -2.5% | 9.8%
C=CCOc1cccc(/C=N/NC(=O)CN(c2cc(Cl)ccc2OC)S(=O)(=O)c2ccc(C)c([N+](=O)[O-])c2)c1 | -0.6% | ?
NC1=NC2(CCCCC2)N=C(Nc2ccc(Br)cc2)N1 | 28.2µM* | 20µM*
CC(=O)C1=C(C)NC(SCC(=O)c2cc(Cl)ccc2Cl)=C(C#N)C1c1ccco1 (stereo unspecified) | -17.9% | 25.1µM*
COc1ccc(-n2c(=O)c(-c3ccc(Cl)cc3)nc3cnc(N(C)C)nc32)cc1 | 1.5% | 13.6%
COc1cc(C2c3c(-c4cc(C)ccc4O)n[nH]c3C(=O)N2CCCO)ccc1OCCC(C)C (stereo unspecified) | -18.5% | ?
CC(=O)Nc1nonc1-c1nc2ccccc2n1Cc1ccccc1Br | -2.0% | 8.5%
CCOC(=O)c1ccccc1NC(=O)c1nn(C)c2c1COc1ccccc1-2 | -8.1% | 2.3%
Nc1cccc(C2=Nc3cccc4cccc(c34)N2)c1 | -2.6% | 7.94µM*
COc1c(F)c(F)c(C(=O)Nc2ccc3oc(-c4ccncc4)nc3c2)c(F)c1F | 0.9% | ?
COc1cc(NC(=S)NC(=O)c2cc(C)cc(C)c2)ccc1NC(=O)c1cccs1 | -4.0% | 15.8µM*
O=C(NCc1ccc(F)cc1)C1CCN(S(=O)(=O)c2ccc3c(c2)CCCN3C(=O)C2CCC2)CC1 | -2.4% | 16.8%
O=C(COC(=O)CCSc1ccccc1)Nc1ccc(F)cc1Cl | ? | -12.0%
Cc1cccc(OCC(=O)Nc2ccc(OCc3cc(=O)n4cc(C)ccc4n3)cc2)c1 | 2.9% | -2.7%
CC(C)(C)c1ccc(OCc2ccc(C(=O)N/N=C/c3ccc([N+](=O)[O-])cc3)o2)cc1 | -5.4% | -16.6%
CCn1c(COc2ccccc2Cl)nnc1SCC(=O)Nc1ncccc1C | -0.2% | -2.9%
Fc1ccc(Nc2nc(-c3ccc(F)cc3)c3c(n2)-c2ccccc2OC3)cc1 | -8.5% | ?
COCCOC(=O)C1=C(C)NC(SCC(=O)NC(C)(C)C)=C(C#N)C1c1ccco1 (stereo unspecified) | -4.1% | 11.6%
[N-]=[N+]=NC[C@@H]1O[C@@H](n2cnc3c(N)ncnc32)[C@@H]2O[C@@H]21 | 4.0% | 11.2%
CCn1c(=O)n(CC)c2cc(N3CCCCC3)c(NC(=O)Nc3cc(C)cc(C)c3)cc21 | -7.9% | 10.1%
SMILES | Cruzain inh Det | Cruzain inh noDet
COC(=O)N[C@@H](CCc1ccccc1)[C@]1(C(=O)OC)CCCC1=O | 1.7% | 1.1%
O=C1CC(c2ccccc2Cl)Cc2c1cnn2-c1nc2ccccc2s1 (stereo unspecified) | -4.0% | 12.6µM*
CCCCCCc1cc2cc(-c3nnc(-c4ccccc4O)o3)c(=O)oc2cc1O | -2.3% | -9.5%
CS(=O)(=O)N1CCc2cc(-c3csc(NC(=O)Cc4cccs4)n3)ccc21 | 3.0% | 20µM*
Cc1ccccc1C(=O)NC(=S)Nc1sc2c(c1C#N)CCCC2 | -3.5% | ?
COc1cccc(CNC(=O)c2[nH]c3cc(C)ccc3c2Sc2ccccc2)c1 | -7.1% | 2.6%
O=C(c1ccco1)N1CCC2(CC1)CN(c1ccccc1)C2 | 0.8% | 2.2%
Cn1c(=O)c(-c2ccc(Cl)cc2)nc2cnc(Oc3ccccc3)nc21 | 4.1% | 0.4%
CCn1c2ccc(C)cc2c2nnc(NN)nc21 | -17.3% | -23.8%
Nc1ccc2nc(-c3ccc(Cl)cc3)[nH]c2c1 | ? | 20µM*
CC(C)CNC(=O)c1cc(-c2ccc(Cl)c(Cl)c2)on1 | 7.8% | 12.6µM*
Cc1ccc(Cl)cc1NC(=O)C(=O)NCC(c1cccnc1)N1CCc2ccccc21 (stereo unspecified) | -11.2% | 20.9%
COc1cc(OC)cc(-c2nc3nc(C)c(CCC(=O)Nc4cc(C)cc(C)c4)c(C)n3n2)c1 | 1.6% | 0.9%
COc1ccccc1/C=C/C=N/n1c(-c2ccc(C)cc2)n[nH]c1=S | -2.8% | 10µM*
O=C(NCc1ccccc1Cl)c1cc2c(s1)-c1ccccc1SC2 | -4.9% | 25.1µM*
O=C1CS(=O)(=O)C2(C(=O)N(Cc3ccc(F)cc3)c3ccccc32)N1c1cccc(C(F)(F)F)c1 (stereo unspecified) | -6.7% | ?
COc1ccc2c(c1)CCc1c(C(=O)Nc3c(C)nn(Cc4ccc(C)cc4)c3C)noc1-2 | -4.8% | -11.8%
CC(=O)Nc1ccc(NC(=O)c2ccc(COc3ccc4c(C)cc(=O)oc4c3)cc2)cc1 | -4.1% | -14.7%
CCOC(=O)/C=C/C(=O)OCC(=O)Nc1ccc(OC)c(Cl)c1 | 12.6µM* | 15.8µM*
COC(=O)[C@@H](NC(=O)O[C@@H]1C(=O)c2cc(Br)ccc2O[C@H]1c1ccc2c(c1)OCO2)C(C)C | -3.1% | -9.1%
O=C(Nc1nc2ccccc2s1)c1cccn(Cc2ccccc2)c1=O | -1.1% | -15.9%
Cc1cc(C)nc(/N=C(/NC(=O)Nc2ccc(Cl)c(Cl)c2)Nc2cccc(Cl)c2)n1 | 0.0% | 7.94µM*
Cc1ccc(C)c2[nH]c(=O)c(CN(Cc3ccc4c(c3)OCO4)Cc3nnnn3Cc3ccco3)cc12 | -1.3% | -6.9%
Cc1ccc(Cl)cc1NC(=O)c1cc2c(=O)n3cccc(C)c3nc2n1C | -2.1% | 6.6%
O=C(Nc1ccc(Cl)c(Cl)c1)Nc1nnc(CSc2ccccc2)s1 | -1.0% | 10µM*
SMILES | Cruzain inh Det | Cruzain inh noDet
O=C(Nc1ncc(Cc2cccc(Cl)c2)s1)C1CCCO1 (stereo unspecified) | -2.6% | -3.6%
O=C(NCC(c1ccc2c(c1)OCO2)N1CCN(c2ccccc2F)CC1)c1ccccc1F (stereo unspecified) | -6.2% | 6.6%
O=C(CSc1oc(-c2ccc(F)cc2)nc1S(=O)(=O)c1ccc(Cl)cc1)c1ccccc1 | -4.5% | 31.6µM*
COc1ccc(NC(=O)COC(=O)C(CC(C)C)N2C(=O)C3CC=CCC3C2=O)cc1Cl (stereo unspecified) | 7.08µM* | 10µM*
COc1ccc(/C=C/C(=O)NC(=S)Nc2cc3oc4ccccc4c3cc2OC)cc1 | 0.9% | 2.51µM*
O=[N+]([O-])c1cccc(C2Nc3cccc4cccc(c34)N2)c1 | -8.5% | ?
COc1cc(Cl)c(C)cc1NC(c1ccccc1)c1nnc(-c2ccccc2Cl)o1 (stereo unspecified) | -0.8% | 15.8µM*
O=C(NCCc1ccc(Cl)cc1)c1ccc2c(c1)N(Cc1cccc(Cl)c1)C(=O)c1ccccc1S2(=O)=O | 1.5% | 10µM*
CCC(=O)Nc1ccc(-c2cc(-c3ccccc3)nc(-c3ccc(NC(=O)CC)cc3)n2)cc1 | 4.5% | 5.1%
O=S(=O)(Nc1ccc(N2CCOCC2)cc1)c1ccc2ccccc2c1 | -7.2% | -2.0%
c1cc(CNc2ccc3c(c2)OCO3)ccn1 | -6.3% | -12.3%
